According to PubChem BioAssay (NCI):
About 83,000 compounds went through this panel and 20% of them were active in at least one assay; those are over-represented in the sample as a whole.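 Single-dose data. Exposure time 48 hours. Values below 10 considered active.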 Calls of active or inactive are those of the source.

Experiments:
Assay in all cases: NCI-60 one-dose screen, 48 h (100 = growth as untreated, 0 = no growth, -100 = all killed)
Settings in all cases: 10 µM unless noted
[1] = tested on: EKVX NSCLC
[2] = tested on: SN12C renal
[3] = tested on: UO-31 renal
[4] = tested on: TK-10 renal
[5] = tested on: ACHN renal
[6] = tested on: CAKI-1 renal
[7] = tested on: A498 renal
[8] = tested on: CCRF-CEM leukemia
[9] = tested on: MOLT-4 leukemia
[10] = tested on: SR leukemia

Measured: growth

COc1ccc(-c2cc(Cc3cccs3)c(=O)n(Cn3ccc4ccccc43)n2)cc1
inactive: [1] 101% | [2] 97.7% | [3] 83% | [4] 98.1% | [5] 102% | [6] 95.7% | [7] 98.9% | [8] 66% | [9] 97.5% | [10] 87%

CCCCCCCCCCCCCCCCCC1=NC(C)(C)CN1CCO
inactive: [1] 15.3% | [7] 117%
active: [2] -29.6% | [3] -62.9% | [4] -33.8% | [5] -49.2% | [6] -41% | [8] -42.9% | [9] -55.7% | [10] -42.7%

CCN(CC)CCOc1ccccc1-n1c(C)ccc1-c1ccccc1
active: [9] -35.2% | [10] -29.4%
inactive: [1] 83.8% | [2] 91.7% | [3] 55.2% | [4] 85.2% | [5] 105% | [6] 85.1% | [7] 65.1% | [8] 28.1%

CCCCCCCC1(C)NC(=O)NC1=O (configuration not stated)
inactive: [1] 105% | [2] 109% | [3] 93.8% | [4] 132% | [5] 101% | [6] 105% | [7] 103% | [8] 94.2% | [9] 106% | [10] 96.9%

COc1cc2c(cc1OCCCOc1ccc(-c3cc4ccccc4c4ccccc34)cc1)N=C[C@@H]1CCCN1C2=O
active: [1] -74.1% | [2] -73.5% | [3] -59.3% | [4] -75.6% | [5] -85.3% | [6] -19.6% | [7] -82.8% | [8] 6.61%
inactive: [9] 17.4% | [10] 102%

COC(=O)[C@]12CC[C@@H](C)[C@H](C)[C@@H]1C1=CC[C@@H]3[C@@]4(C)C=C(O)C(=O)[C@@]5(C)COC(=C54)C[C@@]3(C)[C@]1(C)CC2
active: [1] -56.7% | [2] -29.9% | [3] -50.2% | [4] -62.3% | [5] -71.7% | [6] -45.7% | [7] -78% | [8] -60.8% | [9] -72.1% | [10] -68.2%

Oc1[nH]c2ccc(Cl)cc2c1/C=c1/ccc2c(c1)N=C(c1ccc(C(F)(F)F)cc1)N=2
inactive: [1] 87.4% | [2] 88.3% | [3] 62.2% | [4] 88.4% | [5] 57% | [6] 54.3% | [7] 95.4% | [8] 15.5% | [9] 21.3% | [10] 25.9%

NNC(=O)C1CC2c3ccccc3C1c1ccccc12 (configuration not stated)
inactive: [1] 115% | [2] 97.8% | [3] 93.8% | [4] 97.5% | [5] 117% | [6] 103% | [7] 129% | [8] 82.8% | [9] 105% | [10] 89%

COc1cc(-c2cc(C(=O)Nc3nc4ccccc4s3)nc3cc(-c4ccccc4)nn23)cc(OC)c1OC
inactive: [1] 107% | [2] 99.5% | [3] 87.9% | [4] 106% | [5] 101% | [6] 84.6% | [7] 127% | [8] 72.3% | [9] 76% | [10] 67%

COc1cc(OC)c2cc(C(=O)O)c(=O)oc2c1
inactive: [1] 98.2% | [2] 108% | [3] 80.7% | [4] 90.6% | [5] 107% | [6] 85.9% | [7] 102% | [8] 113% | [9] 74.9% | [10] 115%

O=C(CN1CCCCC1)Sc1nnc2sc3ccccc3n12
inactive: [1] 104% | [2] 103% | [3] 68.3% | [4] 122% | [5] 118% | [6] 86.2% | [7] 107% | [8] 104% | [9] 98.1% | [10] 99.9%

O=C(C(=O)N1CCOCC1)c1ccc(OC2OC(CO)C(O)C(O)C2O)cc1 (configuration not stated)
inactive: [1] 104% | [2] 106% | [3] 102% | [4] 101% | [5] 97.9% | [6] 98.5% | [7] 104% | [8] 107% | [9] 90.3% | [10] 102%

CCCCCCCCCCSc1ncnc2nc[nH]c12
inactive: [1] 51.4% | [2] 59.8% | [3] 48.5% | [4] 82% | [5] 63.9% | [6] 69.4% | [7] 61.4% | [8] 57.9% | [9] 72.5% | [10] 82.6%

COc1cc(/C=C2\COc3ccc(O)c(O)c3C2=O)cc(OC)c1
inactive: [1] 56.4% | [4] 16.3% | [7] 112%
active: [2] -89.7% | [3] -95.6% | [5] -85.7% | [6] 4.89% | [8] 3.2% | [9] -24.3% | [10] -13.6%

CCOC(=O)c1cc(-c2cccnc2)nc2c(Cl)cc(Cl)cc12
inactive: [1] 96.5% | [2] 86.6% | [3] 75% | [4] 75.7% | [5] 73.8% | [6] 105% | [7] 103% | [8] 88.9% | [9] 98.9% | [10] 117%

Cc1cc(CC(=O)O)n(C)c1C(=O)c1ccc(Cl)cc1
inactive: [1] 102% | [2] 109% | [3] 104% | [4] 108% | [5] 101% | [6] 96% | [7] 123% | [8] 95.6% | [9] 98.3% | [10] 107%

CCN(CC)CCCCNc1c2ccccc2[n+](C)c2c1[nH]c1ccccc12
inactive: [3] 22.2% | [5] 27.9% | [6] 81%
active: [1] -20.3% | [2] -2.39% | [4] -12.1% | [7] -11.8% | [8] -33.1% | [9] -4.88% | [10] -37.3%

O=C(C=C=Nc1ccccc1)C(=O)N=C=Cc1ccccc1
inactive: [1] 72.6% | [2] 77.7% | [6] 17.7% | [7] 102%
active: [3] -51.3% | [4] -20.3% | [5] -58.3% | [8] -35.5% | [9] -16.3% | [10] 3.67%

Cc1c(C(N)=O)sc2ncn(CC(=O)Nc3ccc(Cl)cc3)c(=O)c12
inactive: [1] 104% | [2] 112% | [3] 160% | [4] 128% | [5] 108% | [6] 40.6% | [7] 126% | [8] 121% | [9] 112% | [10] 85%

CC(C)C(=O)Cc1cnccn1
inactive: [1] 99.4% | [2] 98.6% | [3] 90.8% | [4] 104% | [5] 108% | [6] 83.4% | [7] 101% | [8] 115% | [9] 123% | [10] 114%

COc1cccc(/C=C2\COc3ccc(O)c(O)c3C2=O)c1OC
inactive: [1] 70.4% | [4] 11.7% | [6] 22.6% | [7] 80.3%
active: [2] -62.7% | [3] -94.7% | [5] -60.1% | [8] 3.28% | [9] -12.8% | [10] -8.94%

CC(c1cc(Cl)ccc1O)c1cc(Cl)ccc1O
active: [3] -7.88%
inactive: [1] 41.1% | [2] 39.5% | [4] 90.7% | [5] 41.4% | [6] 84.9% | [7] 81.1% | [8] 33.5% | [10] 53.3%

O=C(Nc1ccc(Cl)cc1Cl)Nc1ccc(-c2cccnc2)cc1N1CCC(CO)CC1
active: [7] 6.41% | [10] 6.57%
inactive: [1] 50.6% | [2] 30.7% | [3] 17% | [4] 52.8% | [5] 41.1% | [6] 25.5% | [8] 17.8%

O=C(Nc1ccccc1Cl)c1cnc2ccc(C3CCNCC3)cn12
inactive: [1] 38.5% | [2] 58.8% | [5] 12.7% | [7] 36.6% | [8] 112% | [9] 62.5% | [10] 93%
active: [3] -9.91% | [4] -13.2% | [6] -40.1%

C[n+]1ccc(Nc2ccc(NC(=O)c3ccc(Nc4cc[n+](C)c5ccc(N)cc45)cc3)cc2)cc1
inactive: [1] 93.9% | [2] 88.4% | [3] 75.7% | [4] 108% | [5] 100% | [6] 94.5% | [7] 93.9% | [8] 98% | [9] 97.5% | [10] 93.2%

CSC1=Nc2c(c(C)c(-c3ccccc3)n2CCCN2CCCCC2)C2=NC(=O)C[C@H](C)N12
inactive: [1] 41.9% | [2] 45.5% | [3] 56.6% | [4] 48.7% | [5] 66.8% | [6] 66.9% | [7] 80.8% | [8] 20.7% | [9] 67.6%
active: [10] 2.43%

CCC1=C(c2ccc(OC)cc2)C(C)(C)Oc2c1ccc(O)c2CN1CCCC1
active: [10] -4.25%
inactive: [1] 88.8% | [2] 51.8% | [3] 31.3% | [4] 57.3% | [5] 57.5% | [6] 44.5% | [7] 58.4% | [8] 21.2%

CCC(O)C(C)(C)C (configuration not stated)
inactive: [1] 99% | [2] 101% | [3] 101% | [4] 98.8% | [5] 110% | [6] 94.3% | [7] 96.3% | [8] 116% | [9] 111% | [10] 110%
